Screens deposited in PubChem by National Center for Advancing Translational Sciences (NCATS).
Hits are enriched below; roughly 8% of the tested compounds scored in any of these assays.
RORgamma inh: qHTS for inhibitors of ROR gamma transcriptional activity | hit rate 5.4% among 310,000 | Nuclear receptor ROR-gamma (Mus musculus), P51450 | Drosophila S2 Gal4-RORgamma UAS-luciferase reporter, 20 h | Potency, µM (titrated, usually from 53.6 µM), inactives show at the highest dose activity change, negative = inhibition, actives largely listed as inhibitors; note: potency is the fitted concentration of half-maximal effect; nearly all actives have a fitted effect of over 60% in size
Target sequence (P51450 whole entry, looked up, the tested form may be a part): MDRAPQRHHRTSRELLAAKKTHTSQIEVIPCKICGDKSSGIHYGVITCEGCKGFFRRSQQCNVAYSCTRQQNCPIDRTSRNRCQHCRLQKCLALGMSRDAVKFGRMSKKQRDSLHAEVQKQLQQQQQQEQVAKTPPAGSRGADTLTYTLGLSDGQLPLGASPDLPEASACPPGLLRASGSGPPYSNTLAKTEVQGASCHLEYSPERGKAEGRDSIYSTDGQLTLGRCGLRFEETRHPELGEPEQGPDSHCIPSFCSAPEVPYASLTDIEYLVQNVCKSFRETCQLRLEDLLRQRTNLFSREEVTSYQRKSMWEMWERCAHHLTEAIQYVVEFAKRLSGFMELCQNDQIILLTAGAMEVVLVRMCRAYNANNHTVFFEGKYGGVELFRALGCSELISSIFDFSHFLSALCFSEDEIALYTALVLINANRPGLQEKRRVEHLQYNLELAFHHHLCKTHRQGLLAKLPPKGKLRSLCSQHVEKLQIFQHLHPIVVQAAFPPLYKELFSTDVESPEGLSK
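Using a luciferase readout, inhibitors were identified by reduced reporter activity in Drosophila cells coexpressing a copper-inducible Gal4–ROR gamma fusion and UAS-driven Photinus luciferase, incubated 20 hr after 700 uM copper sulfate.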
Coupling enz: qHTS Assay for Inhibitors of Fructose-1,6-bisphosphate Aldolase from Giardia Lamblia: Coupling assay counterscreen; coupling enzyme system counterscreen, AmpLite Red fluorescence; activity change, negative = inhibition, % at 58.2 µM, hits read low; hit rate 0.67% among 290,000; in the data active = activity change below about -30%
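Compounds tested against the coupling enzymes alone at 57.5 uM final; readout was AmpLite Red fluorescence (525/598 nm) after 20 min at RT.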
TSHR antagonist: Antagonists of the Thyroid Stimulating Hormone Receptor: HTS campaign | AID 504810, 2011 | activity change, negative = inhibition, % at 11.5 µM | TSHR-expressing cells, TSH-stimulated cAMP HTRF, 2 h; active compounds read low | hit rate 0.2% among 330,000 | Thyrotropin receptor (Homo sapiens), P16473;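 active = activity change below a set negative limit, meaning inhibition stronger than a set level, cut at about -70% in these data; inconclusive = activity change between two set negative limits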
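Antagonism was scored as loss of TSH-driven cAMP in TSHR cells, stimulated with 4nM TSH (EC80) for 2 hours at 37 deg C and detected by homogeneous HTRF competition immunoassay.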
Gal4-VP16 FLuc: VP16 counterscreen qHTS for inhibitors of ROR gamma transcriptional activity. Drosophila S2 Gal4-VP16 UAS-luciferase, luminescence, 20 h. Potency, µM (doses to about 53.6 µM), without a hit: at the highest dose activity, negative = inhibition, hits mostly inhibitors. hit rate 3.5% among 310,000;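 note: Gal4-VP16 expression switched on by copper sulfate through the metallothionein promoter; potency is the fitted concentration of half-maximal effect; nearly all actives have a fitted effect of over 50% in size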
ELG1 DNA repair: qHTS screen for small molecules that inhibit ELG1-dependent DNA repair in human embryonic kidney (HEK293T) cells expressing luciferase-tagged ELG1. HEK293T ELG1-luciferase reporter, luminescence, 16 h; DNA damage induced by 5-fluorouridine. hit rate 2.3% among 330,000. AID 504467, 2011. Potency, µM (series often up to 46.1 µM), for the others: at the top dose activity change, negative = inhibition, usual class: inhibitors; note: potency is the fitted concentration of half-maximal effect; nearly all actives have a fitted effect of over 55% in size
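Reporter activity after DNA damage by 5-fluorouridine is monitored. Compound-treated cells incubate 16 hr at 37 °C, then ONE-Glo is added for 30 min before luminescence reading.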
* marks the source's active call; other numbers are inactive results; ? = inconclusive; / = no result given; ! = not confirmed by another sample; [ ] = dose if it differs, or a comment. Unless noted, calls come from the whole dose curve; as a rule, active = well fitted curve in the direction sought with a large enough effect; inconclusive = small, poorly fitted or top-dose-only effect, or another doubt; inactive = no such curve, though single readings can be large; an effect the other way counts as inactive or inconclusive. % is set by controls: 0 for no effect and ±100 for the full control effect.

SMILES	RORgamma inh	Coupling enz	TSHR antagonist	Gal4-VP16 FLuc	ELG1 DNA repair
CCOc1ccccc1N1CSC2=C(C#N)C(c3c(OC)ccc4ccccc34)CC(=O)N2C1 (stereo not given)	?	-49*	0	?	-2%
COc1cc(CC(=O)OCC(=O)c2ccc(F)cc2)cc(OC)c1OC	/	/	-2	/	12%
Cc1cccc(C)c1NC(=O)C(C)Sc1nnc(C)n1CC1CCCO1 (stereo not given)	0%	0	1	-3%	1%
Cn1c2ccccc2c2cc(/C=N/NC(=O)c3ccc(O)cc3O)ccc21	?	-8	-10	?	?
O=C(NN=C1CCCC1)c1[nH]c2ccc(Cl)cc2c1-c1ccccc1	11µM*	1	10	?	?
CCN1CCN(C(=O)c2ccc(N3CC4CC(C3)c3cccc(=O)n3C4)c(NC(=O)c3cc(OC)cc(OC)c3)c2)CC1 (stereo not given)	7%	-1	-2	-3%	-8%
CS(=O)(=O)N1CCC2(CCCN(c3ccncc3)C2)CC1	1%	-3	/	-12%	/
O=C(CCNC(=O)c1ccc(Br)cc1)NCc1ccncc1	/	/	3	/	11%
CCOc1ccc(-c2cc(C(=O)O)c3ccccc3n2)cc1	7.9µM*	3	-17	10µM*	?
O=[N+]([O-])c1cccc2c[nH]nc12	-15%	-12	/	-16%	/
CC1(CC(=O)N/N=C/c2cc(Br)c(O)cc2O)OCCO1	10µM*	0	-14	-15%	-14%
C=CCNC(=S)N(Cc1ccccc1)Cc1ccc(F)cc1	18µM*	2	11	-28%	0%
CCn1ccc(C(=O)Nc2ncc(C)s2)n1	11µM*	/	0	?	?
CCCC(=O)NC(=S)Nc1cccc(NC(=O)c2ccccc2)c1	?	1	15	3.5µM*	?
Cc1cccnc1NC(=O)c1cccc(NC(=O)CC2SC(N3CCCCC3)=NC2=O)c1 (stereo not given)	/	/	25	/	6%
O=C(CCN1CCCCC1=O)NC1CCCc2c1cnn2-c1ccccc1F (stereo not given)	3%	2	-6	-3%	3%
CCOC(=O)C(=Cc1cc(=O)c(OC)co1)C(=O)OCC	4.5µM*	1	28	5µM*	5.8µM*
CC(C)C(=O)N1CCN(c2ccccc2NC(=O)COc2ccccc2)CC1	40%	7	1	-3%	?
CCOc1ccc(C(=O)N/N=C/c2ccc(SC)cc2)cc1	-34%	4	-4	-19%	3%
CC(C)Oc1cccc(C(=O)NC(=S)Nc2cccnc2)c1	?	3	-16	-85%	?
Cc1sc2ncnc(N3CCC(C(=O)Nc4ccc(C#N)cc4)CC3)c2c1C	/	/	33	/	?
CCN(C[C@H]1N[C@@](CC)(C(=O)OC)[C@H]2C(=O)N(Cc3ccccc3)C(=O)[C@@H]12)C(=O)c1ccc(C)cc1	/	/	-7	/	8.2µM*
C/C(=N/NC(=O)c1cc2ccccc2cc1O)C1C(=O)c2ccccc2C1=O	?	5	-43	18µM*	?
COCc1cc(=O)n2[nH]cc(-c3ccccc3)c2n1	13µM*	-4	-11	10µM*	?
COc1ccc2cc(C(=O)NCCCN3CCCC3=O)[nH]c2c1	19%	0	3	23%	?
SMILES	RORgamma inh	Coupling enz	TSHR antagonist	Gal4-VP16 FLuc	ELG1 DNA repair
Cc1c(C(=O)N/N=C/c2ccoc2)cccc1[N+](=O)[O-]	-4%	-7	23	?	25%
COc1ccccc1C1CCN(c2cc(O)ccc2[N+](=O)[O-])CC1	19%	-1	-43	-6%	12µM*
O=C(Nc1nc(-c2ccccc2)cs1)C1CCCN(S(=O)(=O)c2ccccc2)C1 (stereo not given)	21%	-8	-75*	7%	2.3µM*
Cc1ccc(-n2cc(CN3CCC(CO)(Cc4cccc(C(F)(F)F)c4)CC3)cn2)cc1	18µM*	-1	-7	?	7%
Cc1cccnc1NC(=O)C1CC(=O)N(c2ccc3c(c2)OCCO3)C1 (stereo not given)	/	/	9	/	15%
COC(=O)C1(CC(C)C)C=C2C(=C(C(C)C)C(=O)C2C)CN1 (stereo not given)	2%	1	/	?	/
COc1cc(OC)cc(C(=O)Nc2nc3ccccc3[nH]2)c1	3.2µM*	-6	-3	5.6µM*	?
CC(CCc1ccccc1)NC(=O)c1ccc(NC(=O)c2ccccc2)cc1 (stereo not given)	2.8µM*	0	-3	?	-16%
O=C(Nc1ccncc1)c1cn(-c2ccccc2)nc1-c1cccs1	20%	4	-75*	4%	?
Cc1[nH]c(=O)[nH]c(=O)c1/C=N/NC(=O)[C@@H](NC(=O)OC(C)(C)C)C(C)C	-18%	1	1	-6%	5%
C=CCN1C(=CCO)[C@H]2C[C@H]3[C@@H]1CC[C@@]31c3ccccc3N3C=C4[C@@H]5N(/C=C/2[C@H]31)c1ccccc1[C@]51CC[C@H]2[C@H]1C[C@@H]4/C(=C/CO)N2CC=C	-3%[2.98 µM]	1	/	-21%[17 µM]	/
CCOC(=O)[C@H]1[C@H]2COc3ccccc3[C@@H]2N2C(=O)[C@@H](CO)NC(=O)[C@@]12C	/	/	16	/	21%
CCC(NC(=S)NCc1ccc(F)cc1)c1ccccc1 (stereo not given)	3.5µM*	0	-4	3.2µM*	-10%
COc1ccccc1N1C(=O)CC(Sc2nccc(C)n2)C1=O (stereo not given)	11µM*	0	6	?	2%
COC(=O)c1cc(S(=O)(=O)NC2CCCCC2)cn1C	0%	/	3	3%	?
CC1=NN(C(=O)Cn2nc([N+](=O)[O-])cc2C)C(O)(C(F)(F)F)C1 (stereo not given)	10µM*	0	22	?	-2%
CCOc1ccc(NC(=S)N=Nc2c(O)[nH]c3ccccc23)cc1	2.2µM*	0	-2	5µM*	?
NC(=O)COC(=O)c1ccccc1OCc1ccc(Cl)cc1	20%	-7	8	4%	-12%
O=C(OCC(F)(F)F)[C@H](O)[C@@H](O)C(=O)OCC(F)(F)F	14%	3	/	2%	/
O=C(c1csnn1)N1CCC2(CC1)CN(c1ccncc1)C2	-11%	1	/	-12%	/
COc1ccc(-c2[nH]c(-c3ccc(F)cc3)nc2SCC(=O)NCc2ccco2)cc1OC	0%	2	-12	-17%	18µM*
CCCn1c(N)c(C(=O)CSc2nc3ccccc3c(=O)n2Cc2ccccc2)c(=O)[nH]c1=O	5µM*	3	-1	?	2%
COC(=O)c1ccc(NC(=S)NCCc2ccc(OC)cc2)cc1	7.9µM*	-1	8	?	?
CCC(=O)OC1(C(=O)CCl)[C@@H](C)C[C@H]2[C@@H]3CCC4=CC(=O)C=C[C@]4(C)[C@@]3(F)[C@@H](O)C[C@@]21C (stereo not given in full)	/	/	0	/	?
CC(=O)Nc1ccccc1/C=C/c1ccc2c(C)ccc(O)c2n1	8.9µM*	-3	-3	28µM*	-26%
